ChEMBL document CHEMBL3433997, “St. Jude Leishmania screening dataset” (2016)

target: Solute carrier family 2, facilitated glucose transporter member 1 (Homo sapiens) (UniProt P11166); assay: ST_JUDE_LEISH: Cytotoxicity at 2uM final concentration against transgenic Leishmania Mexicana promastigotes LmGLUT1 that are glucose transport deficient and complemented with the human glucose transporter GLUT1. Activity is measured by DNA content using SYBR green in vitro; format: functional
Sequence (P11166 whole entry): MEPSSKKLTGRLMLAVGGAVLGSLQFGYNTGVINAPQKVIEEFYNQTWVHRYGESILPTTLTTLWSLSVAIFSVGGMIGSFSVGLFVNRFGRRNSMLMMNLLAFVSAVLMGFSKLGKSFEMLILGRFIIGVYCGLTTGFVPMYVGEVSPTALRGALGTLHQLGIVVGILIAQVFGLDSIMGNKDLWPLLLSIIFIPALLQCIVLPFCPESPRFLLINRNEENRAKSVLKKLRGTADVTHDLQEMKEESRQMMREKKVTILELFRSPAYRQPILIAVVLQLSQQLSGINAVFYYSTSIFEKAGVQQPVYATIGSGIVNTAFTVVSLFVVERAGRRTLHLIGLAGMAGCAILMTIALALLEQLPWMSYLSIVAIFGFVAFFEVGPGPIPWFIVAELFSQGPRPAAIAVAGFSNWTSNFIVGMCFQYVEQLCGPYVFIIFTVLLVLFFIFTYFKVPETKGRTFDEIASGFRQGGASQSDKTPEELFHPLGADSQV

Which inhibition does the source give for CC(Cc1ccc(COc2ccc(CC(CO)NCCc3cccc(Cl)c3)cc2)cc1)NCCc1cccc(Cl)c1 (stereo not given) here?
Its inhibition is 51.7%.

How did the inhibition turn out when CCN(CC)CCCn1c(N)c(-c2nc3ccccc3[nH]2)c2nc(C#N)c(C#N)nc21 was run?
Its inhibition is 7.13%.

COc1ccccc1N1CCN(CCCCNC(=O)c2ccc(NC(=O)c3ccc(C(F)(F)F)cc3)cc2)CC1 was tested. Which inhibition did it give?
The inhibition was -0.92%.

For CC(C)COc1ccc(Cl)cc1Cc1ccc(-c2nc3cc(CCN(C)C)ccc3[nH]2)o1, which inhibition is on record?
The inhibition was 2.44%.

For Oc1cccc(CCNCCCCCCNCCc2ccc(Cl)cc2)c1, which inhibition is on record?
Its inhibition is 2.27%.

C=CCn1c(Sc2ccc(C#N)c([N+](=O)[O-])c2)nnc1-c1cc(OC)cc(OC)c1 was tested. Which inhibition did it give?
Its inhibition is 12.5%.

For CN(C)CCOc1ccc(-c2cc(-c3ccncc3)c(-c3ccc(Cl)c(O)c3)[nH]2)cc1, which inhibition is on record?
Its inhibition is 1.45%.

How did the inhibition turn out when CN1C(C)(C)CC(NC(=O)c2ccc(-c3nc4cc(Cl)ccc4[nH]3)cc2)CC1(C)C was run?
Its inhibition is 1.69%.

CC(C)COc1ccc2ccccc2c1CNCCCCCCNCc1c(OCC(C)C)ccc2ccccc12 was tested. Which inhibition did it give?
The inhibition was 86.6%.

How did the inhibition turn out when NC(=O)c1ccsc1NC(=O)CNC(c1ccccc1)c1ccccc1 was run?
The inhibition was 2.02%.

With CC(C)c1nc2c(N)nc(N)nc2nc1N as the compound, how does the inhibition read?
Its inhibition is -0.33%.

For CC(=NNC(N)=O)C1=C(O)C(c2ccccc2)N(C2CCCCC2)C1=O (stereo not given), which inhibition is on record?
The inhibition was -0.44%.

Which inhibition does the source give for N#Cc1cccc(CN2CCCN(Cc3ccc(C(=O)Nc4ccc(Cl)cc4)cc3)CC2)c1 here?
Its inhibition is 4.41%.

How did the inhibition turn out when O=C(Nc1cccc(-c2ccc(-c3nc4ccccc4[nH]3)cc2)c1)c1cccnc1 was run?
The inhibition was 6.47%.

Cc1[nH]cnc1Cc1ccc2c(c1O)c1ccccc1n2C was tested. Which inhibition did it give?
The inhibition was 2.71%.

For CCCc1cc(NC2CCN(C)CC2)nc(Nc2cccc(OC)c2)n1, which inhibition is on record?
The inhibition was 8.68%.

How did the inhibition turn out when Cc1cc(NS(=O)(=O)c2cccc(C(C)N3CCC(N4CCCC4)CC3)c2)ccc1C(C)C (stereo not given) was run?
Its inhibition is 6.44%.

With CN(CCC(CCN1CCC(c2c[nH]c3ccccc23)CC1)c1ccccc1)C(=O)Nc1ccc(Cl)c(Cl)c1 (stereo not given) as the compound, how does the inhibition read?
Its inhibition is 2.82%.

CCc1sc(N2CCN(C)CC2)nc1C(=O)Nc1ccc(F)cc1C(F)(F)F was tested. Which inhibition did it give?
Its inhibition is -1.9%.

For c1ccc2c(CNCCCN3CCN(CCCNCc4c5ccccc5cc5ccccc45)CC3)c3ccccc3cc2c1, which inhibition is on record?
The inhibition was 10.3%.

For O=C(CCc1nc2c(cnn2-c2ccccc2)c(=O)[nH]1)NC1CCSc2ccccc21 (stereo not given), which inhibition is on record?
The inhibition was 0.18%.

COc1ccc(CN2CCC(CNC(C)c3cccc4ccccc34)CC2)cc1 (stereo not given) was tested. Which inhibition did it give?
The inhibition was 7.32%.

Which inhibition does the source give for CCNc1cc(C(=O)N[C@@H](Cc2ccccc2)[C@H](O)CNC(C)(C)CCCC(C)C)cc(N2CCCCS2(=O)=O)c1 here?
The inhibition was -0.28%.

With O=C(Nc1ccc(Cl)cc1)Nc1ccc(-c2cccc(-c3nc4ccccc4[nH]3)c2)cc1 as the compound, how does the inhibition read?
Its inhibition is 1.48%.

For Oc1ccc(C2CNCCc3c2cc(O)c(OCc2ccccc2)c3Cl)cc1 (stereo not given), which inhibition is on record?
The inhibition was -0.07%.

Which inhibition does the source give for Nc1ncc(-c2ccsc2)cc1-c1nc2ccccc2[nH]1 here?
Its inhibition is 2.86%.

Cc1nc(-c2cccc(Nc3ccnc4cc(-c5nccs5)ccc34)c2)no1 was tested. Which inhibition did it give?
The inhibition was 2.59%.

With O=C(Nc1ccc2c(c1)CCC2)c1ccc(N2CCN(c3ccncc3)CC2)cn1 as the compound, how does the inhibition read?
Its inhibition is 11.7%.

How did the inhibition turn out when Cc1cc(C(=O)Nc2ccc3c(c2)CCN3C2CCN(Cc3cccc(F)c3F)C2)no1 (stereo not given) was run?
The inhibition was -0.4%.

Which inhibition does the source give for c1ccc2c(CNc3nc(NCC4CCCCC4)nc4[nH]cnc34)cccc2c1 here?
The inhibition was 4.27%.

How did the inhibition turn out when CCCCCCCCn1c2c(c(=N)c3c1CCC3)CCCC2 was run?
Its inhibition is 94.4%.

With Cc1[nH]c(C)c(-c2ccc(-c3cc(C(F)(F)F)cc(C(F)(F)F)c3)nc2)c(=O)c1Br as the compound, how does the inhibition read?
The inhibition was 4.9%.

For CCc1sc(N2CCC(C)CC2)nc1C(=O)Nc1ccc(F)cc1C(F)(F)F, which inhibition is on record?
Its inhibition is 2.29%.

For OC(CNCc1ccccc1OCc1ccccc1)c1cccc(Cl)c1 (stereo not given), which inhibition is on record?
The inhibition was 5.6%.

Which inhibition does the source give for CN(C)C=Nc1ccc(OCCCCCCOc2ccc(N=CN(C)C)cc2)cc1 here?
The inhibition was 3.14%.

For O=C(Nc1ccc(-c2cccc(-c3nc4cc(C(F)(F)F)ccc4[nH]3)c2)cc1)c1cccnc1, which inhibition is on record?
The inhibition was 0.28%.

With O=C(Nc1cc(Oc2ccc(O)cc2)cc([N+](=O)[O-])c1)c1cc(-c2ccc(F)cc2)no1 as the compound, how does the inhibition read?
Its inhibition is 2.24%.

With COc1cc(OC)cc(C(=O)Nc2nc(-c3ccc(NC(=O)c4ccccc4)cc3)cs2)c1 as the compound, how does the inhibition read?
The inhibition was 16.3%.

N#CCCN1CCN(Cc2cccc(-c3ccc(-c4nc5cc(F)ccc5[nH]4)cc3)c2)CC1 was tested. Which inhibition did it give?
Its inhibition is 4.34%.

How did the inhibition turn out when CCN1CCN(Cc2ccc3nc(-c4cc(C)n(Cc5cc(Cl)ccc5OCc5ccccc5)n4)[nH]c3c2)CC1 was run?
Its inhibition is 3.5%.

target: Hexose transporter 1 (Plasmodium falciparum) (UniProt O97467); assay: ST_JUDE_LEISH: Cytotoxicity at 2uM final concentration against transgenic Leishmania Mexicana promastigotes LmPfHT that are glucose transport deficient and complemented with the Plasmodium falciparum hexose transporter. Activity is measured by DNA content using SYBR green in vitro; format: functional

For CC(Cc1ccc(COc2ccc(CC(CO)NCCc3cccc(Cl)c3)cc2)cc1)NCCc1cccc(Cl)c1 (stereo not given), which inhibition is on record?
Its inhibition is 38.4%.

For CCN(CC)CCCn1c(N)c(-c2nc3ccccc3[nH]2)c2nc(C#N)c(C#N)nc21, which inhibition is on record?
Its inhibition is 6.56%.

COc1ccccc1N1CCN(CCCCNC(=O)c2ccc(NC(=O)c3ccc(C(F)(F)F)cc3)cc2)CC1 was tested. Which inhibition did it give?
The inhibition was -0.29%.

CC(C)COc1ccc(Cl)cc1Cc1ccc(-c2nc3cc(CCN(C)C)ccc3[nH]2)o1 was tested. Which inhibition did it give?
The inhibition was 4.3%.

Which inhibition does the source give for Oc1cccc(CCNCCCCCCNCCc2ccc(Cl)cc2)c1 here?
Its inhibition is 2.44%.

With C=CCn1c(Sc2ccc(C#N)c([N+](=O)[O-])c2)nnc1-c1cc(OC)cc(OC)c1 as the compound, how does the inhibition read?
The inhibition was 13.4%.

CN(C)CCOc1ccc(-c2cc(-c3ccncc3)c(-c3ccc(Cl)c(O)c3)[nH]2)cc1 was tested. Which inhibition did it give?
Its inhibition is 1.71%.

With CN1C(C)(C)CC(NC(=O)c2ccc(-c3nc4cc(Cl)ccc4[nH]3)cc2)CC1(C)C as the compound, how does the inhibition read?
Its inhibition is 2.24%.

How did the inhibition turn out when CC(C)COc1ccc2ccccc2c1CNCCCCCCNCc1c(OCC(C)C)ccc2ccccc12 was run?
Its inhibition is 88.5%.

NC(=O)c1ccsc1NC(=O)CNC(c1ccccc1)c1ccccc1 was tested. Which inhibition did it give?
The inhibition was 3.09%.

For CC(C)c1nc2c(N)nc(N)nc2nc1N, which inhibition is on record?
The inhibition was 0.25%.

Which inhibition does the source give for CC(=NNC(N)=O)C1=C(O)C(c2ccccc2)N(C2CCCCC2)C1=O (stereo not given) here?
Its inhibition is -0.08%.

How did the inhibition turn out when N#Cc1cccc(CN2CCCN(Cc3ccc(C(=O)Nc4ccc(Cl)cc4)cc3)CC2)c1 was run?
Its inhibition is 5.4%.

For O=C(Nc1cccc(-c2ccc(-c3nc4ccccc4[nH]3)cc2)c1)c1cccnc1, which inhibition is on record?
Its inhibition is 0.4%.

Which inhibition does the source give for Cc1[nH]cnc1Cc1ccc2c(c1O)c1ccccc1n2C here?
The inhibition was -0.2%.

How did the inhibition turn out when CCCc1cc(NC2CCN(C)CC2)nc(Nc2cccc(OC)c2)n1 was run?
Its inhibition is 6.18%.

For Cc1cc(NS(=O)(=O)c2cccc(C(C)N3CCC(N4CCCC4)CC3)c2)ccc1C(C)C (stereo not given), which inhibition is on record?
The inhibition was 5.82%.

For CN(CCC(CCN1CCC(c2c[nH]c3ccccc23)CC1)c1ccccc1)C(=O)Nc1ccc(Cl)c(Cl)c1 (stereo not given), which inhibition is on record?
The inhibition was 0.21%.

CCc1sc(N2CCN(C)CC2)nc1C(=O)Nc1ccc(F)cc1C(F)(F)F was tested. Which inhibition did it give?
Its inhibition is 1.37%.

How did the inhibition turn out when c1ccc2c(CNCCCN3CCN(CCCNCc4c5ccccc5cc5ccccc45)CC3)c3ccccc3cc2c1 was run?
The inhibition was 4%.

Which inhibition does the source give for O=C(CCc1nc2c(cnn2-c2ccccc2)c(=O)[nH]1)NC1CCSc2ccccc21 (stereo not given) here?
Its inhibition is 1.79%.

How did the inhibition turn out when COc1ccc(CN2CCC(CNC(C)c3cccc4ccccc34)CC2)cc1 (stereo not given) was run?
The inhibition was 12.7%.

With CCNc1cc(C(=O)N[C@@H](Cc2ccccc2)[C@H](O)CNC(C)(C)CCCC(C)C)cc(N2CCCCS2(=O)=O)c1 as the compound, how does the inhibition read?
Its inhibition is 0.88%.

With O=C(Nc1ccc(Cl)cc1)Nc1ccc(-c2cccc(-c3nc4ccccc4[nH]3)c2)cc1 as the compound, how does the inhibition read?
The inhibition was 2.71%.

How did the inhibition turn out when Oc1ccc(C2CNCCc3c2cc(O)c(OCc2ccccc2)c3Cl)cc1 (stereo not given) was run?
Its inhibition is -1.5%.

How did the inhibition turn out when Nc1ncc(-c2ccsc2)cc1-c1nc2ccccc2[nH]1 was run?
The inhibition was 6.79%.

Cc1nc(-c2cccc(Nc3ccnc4cc(-c5nccs5)ccc34)c2)no1 was tested. Which inhibition did it give?
The inhibition was 2.43%.

With O=C(Nc1ccc2c(c1)CCC2)c1ccc(N2CCN(c3ccncc3)CC2)cn1 as the compound, how does the inhibition read?
The inhibition was 12.8%.

With Cc1cc(C(=O)Nc2ccc3c(c2)CCN3C2CCN(Cc3cccc(F)c3F)C2)no1 (stereo not given) as the compound, how does the inhibition read?
The inhibition was -0.88%.

How did the inhibition turn out when c1ccc2c(CNc3nc(NCC4CCCCC4)nc4[nH]cnc34)cccc2c1 was run?
Its inhibition is 5.29%.

Which inhibition does the source give for CCCCCCCCn1c2c(c(=N)c3c1CCC3)CCCC2 here?
The inhibition was 95.9%.

Cc1[nH]c(C)c(-c2ccc(-c3cc(C(F)(F)F)cc(C(F)(F)F)c3)nc2)c(=O)c1Br was tested. Which inhibition did it give?
Its inhibition is 5.44%.

CCc1sc(N2CCC(C)CC2)nc1C(=O)Nc1ccc(F)cc1C(F)(F)F was tested. Which inhibition did it give?
Its inhibition is 3.34%.

For OC(CNCc1ccccc1OCc1ccccc1)c1cccc(Cl)c1 (stereo not given), which inhibition is on record?
The inhibition was 4.24%.

With CN(C)C=Nc1ccc(OCCCCCCOc2ccc(N=CN(C)C)cc2)cc1 as the compound, how does the inhibition read?
Its inhibition is 3.26%.

How did the inhibition turn out when O=C(Nc1ccc(-c2cccc(-c3nc4cc(C(F)(F)F)ccc4[nH]3)c2)cc1)c1cccnc1 was run?
The inhibition was 0.06%.

Which inhibition does the source give for O=C(Nc1cc(Oc2ccc(O)cc2)cc([N+](=O)[O-])c1)c1cc(-c2ccc(F)cc2)no1 here?
Its inhibition is -1.36%.

With COc1cc(OC)cc(C(=O)Nc2nc(-c3ccc(NC(=O)c4ccccc4)cc3)cs2)c1 as the compound, how does the inhibition read?
The inhibition was 9.26%.

How did the inhibition turn out when N#CCCN1CCN(Cc2cccc(-c3ccc(-c4nc5cc(F)ccc5[nH]4)cc3)c2)CC1 was run?
Its inhibition is 0.68%.

CCN1CCN(Cc2ccc3nc(-c4cc(C)n(Cc5cc(Cl)ccc5OCc5ccccc5)n4)[nH]c3c2)CC1 was tested. Which inhibition did it give?
The inhibition was 3.38%.
